# Assay results from article PMC7862700, “An all-to-all approach to the identification of sequence-specific readers for epigenetic DNA modifications on cytosine”.
# Experiments:
# Assay in all cases: DAPPL (digital affinity profiling via proximity ligation, sequencing); 10 mM Tris-HCl pH 7.5, 50 mM NaCl, 1 mM DTT, 4% glycerol, room temperature, 30 min; GST-TFs on glutathione beads, 16-mer random dsDNA library, 0.1% formaldehyde crosslink after washing; high values mean tight binding
# FLI1 = target: T1, FLI1 (Homo sapiens, UniProt Q01543 1-452); details: protein: recombinant; tags: N-terminal GST; dsDNA, one strand shown
# T1 sequence: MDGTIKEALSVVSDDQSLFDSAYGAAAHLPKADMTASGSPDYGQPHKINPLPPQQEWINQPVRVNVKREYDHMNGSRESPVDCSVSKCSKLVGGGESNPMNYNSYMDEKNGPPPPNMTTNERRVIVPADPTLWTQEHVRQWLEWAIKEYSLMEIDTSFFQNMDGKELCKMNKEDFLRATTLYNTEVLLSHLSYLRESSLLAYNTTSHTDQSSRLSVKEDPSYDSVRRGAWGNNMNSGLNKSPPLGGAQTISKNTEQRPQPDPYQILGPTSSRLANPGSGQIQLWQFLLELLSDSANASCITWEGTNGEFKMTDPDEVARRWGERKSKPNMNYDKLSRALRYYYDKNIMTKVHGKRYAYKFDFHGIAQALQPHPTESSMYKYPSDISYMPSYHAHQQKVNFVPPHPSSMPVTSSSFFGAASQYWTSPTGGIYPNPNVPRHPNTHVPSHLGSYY
# Procedure, shortened: (§1)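 Human transcription factors fused to GST were expressed in yeast, captured on glutathione beads, given DNA barcodes and pooled with a GST-only negative control. Pools were incubated with 200 nmole of a 16-mer random double-stranded DNA library in Tris/NaCl/DTT/glycerol buffer at room temperature for 30 min. They were then washed, crosslinked with 0.1% formaldehyde, proximity-ligated (BsaI/T4 ligase, 1 h, 37 °C), PCR-amplified and sequenced on an Illumina NextSeq500. Binding signal is each 6-mer's read frequency for a factor divided by its frequency for the GST control.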
# ELK1 = target: T2, ELK1 (Homo sapiens, UniProt P19419 1-428); details: protein: recombinant; tags: N-terminal GST; dsDNA, one strand shown
# T2 sequence: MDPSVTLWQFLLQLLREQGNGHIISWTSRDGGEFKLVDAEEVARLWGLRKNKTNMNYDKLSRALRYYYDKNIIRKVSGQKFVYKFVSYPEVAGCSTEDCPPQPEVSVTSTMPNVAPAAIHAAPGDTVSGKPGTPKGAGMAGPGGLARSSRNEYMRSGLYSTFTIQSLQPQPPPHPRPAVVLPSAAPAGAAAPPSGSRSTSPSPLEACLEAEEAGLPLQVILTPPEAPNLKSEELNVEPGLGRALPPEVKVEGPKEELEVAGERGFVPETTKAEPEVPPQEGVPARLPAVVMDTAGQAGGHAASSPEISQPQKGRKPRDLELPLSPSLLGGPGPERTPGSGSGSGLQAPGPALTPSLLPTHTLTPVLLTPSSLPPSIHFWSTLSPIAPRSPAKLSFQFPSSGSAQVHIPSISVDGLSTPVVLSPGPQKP
# Procedure, shortened: as §1
# GABPA = target: T3, GABPA (Homo sapiens, UniProt Q06546 1-454); details: protein: recombinant; tags: N-terminal GST; dsDNA, one strand shown
# T3 sequence: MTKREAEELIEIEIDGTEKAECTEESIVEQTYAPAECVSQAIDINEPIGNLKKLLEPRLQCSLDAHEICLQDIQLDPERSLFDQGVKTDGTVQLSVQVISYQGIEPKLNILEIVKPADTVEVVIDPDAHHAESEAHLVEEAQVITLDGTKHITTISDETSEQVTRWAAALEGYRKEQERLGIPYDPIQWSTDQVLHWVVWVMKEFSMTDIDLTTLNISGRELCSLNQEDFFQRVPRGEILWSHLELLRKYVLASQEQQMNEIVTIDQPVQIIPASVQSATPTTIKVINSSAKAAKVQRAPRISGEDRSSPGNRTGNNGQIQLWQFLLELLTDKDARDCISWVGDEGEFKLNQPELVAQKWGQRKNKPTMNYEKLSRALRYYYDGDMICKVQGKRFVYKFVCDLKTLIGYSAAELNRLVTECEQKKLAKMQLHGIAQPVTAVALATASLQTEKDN
# Procedure, shortened: as §1
# ERG = target: T4, ERG (Homo sapiens, UniProt P11308 1-479); details: protein: recombinant; tags: N-terminal GST; dsDNA, one strand shown
# T4 sequence: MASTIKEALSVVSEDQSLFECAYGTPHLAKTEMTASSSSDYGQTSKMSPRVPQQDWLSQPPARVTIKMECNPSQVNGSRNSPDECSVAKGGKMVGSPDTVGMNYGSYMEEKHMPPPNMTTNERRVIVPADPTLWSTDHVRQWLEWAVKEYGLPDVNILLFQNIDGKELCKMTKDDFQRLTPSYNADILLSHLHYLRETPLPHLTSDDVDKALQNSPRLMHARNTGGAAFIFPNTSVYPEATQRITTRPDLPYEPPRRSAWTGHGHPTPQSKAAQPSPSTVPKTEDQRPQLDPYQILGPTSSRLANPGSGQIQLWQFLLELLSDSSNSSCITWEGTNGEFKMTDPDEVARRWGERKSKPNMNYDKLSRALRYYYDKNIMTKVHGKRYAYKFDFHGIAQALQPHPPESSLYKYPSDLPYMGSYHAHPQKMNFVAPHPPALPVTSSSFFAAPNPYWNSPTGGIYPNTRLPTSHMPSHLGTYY
# Procedure, shortened: as §1
# ELF1 = ELF1 (Homo sapiens, UniProt P32519 1-619); details: protein: recombinant; tags: N-terminal GST; dsDNA, one strand shown
# ELF1, sequence (P32519 whole entry): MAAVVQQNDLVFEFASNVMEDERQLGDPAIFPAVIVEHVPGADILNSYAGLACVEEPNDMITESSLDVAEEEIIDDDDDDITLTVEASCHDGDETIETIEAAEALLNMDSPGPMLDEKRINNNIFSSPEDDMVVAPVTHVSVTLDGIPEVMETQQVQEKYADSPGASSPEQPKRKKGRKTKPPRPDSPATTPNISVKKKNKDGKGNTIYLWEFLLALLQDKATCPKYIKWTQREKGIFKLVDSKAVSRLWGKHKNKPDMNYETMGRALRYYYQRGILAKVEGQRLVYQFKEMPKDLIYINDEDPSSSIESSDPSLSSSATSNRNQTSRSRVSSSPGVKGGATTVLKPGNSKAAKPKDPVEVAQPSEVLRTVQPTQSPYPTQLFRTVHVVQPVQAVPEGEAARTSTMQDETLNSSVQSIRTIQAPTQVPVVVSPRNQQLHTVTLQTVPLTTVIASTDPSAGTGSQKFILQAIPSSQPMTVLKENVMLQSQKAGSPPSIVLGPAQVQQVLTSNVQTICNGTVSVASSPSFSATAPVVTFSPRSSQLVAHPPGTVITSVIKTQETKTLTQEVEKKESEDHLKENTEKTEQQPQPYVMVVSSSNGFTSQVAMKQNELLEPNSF
# Procedure, shortened: as §1
# EHF = target: T5, EHF (Homo sapiens, UniProt Q9NZC4 1-300); details: protein: recombinant; tags: N-terminal GST; dsDNA, one strand shown
# T5 sequence: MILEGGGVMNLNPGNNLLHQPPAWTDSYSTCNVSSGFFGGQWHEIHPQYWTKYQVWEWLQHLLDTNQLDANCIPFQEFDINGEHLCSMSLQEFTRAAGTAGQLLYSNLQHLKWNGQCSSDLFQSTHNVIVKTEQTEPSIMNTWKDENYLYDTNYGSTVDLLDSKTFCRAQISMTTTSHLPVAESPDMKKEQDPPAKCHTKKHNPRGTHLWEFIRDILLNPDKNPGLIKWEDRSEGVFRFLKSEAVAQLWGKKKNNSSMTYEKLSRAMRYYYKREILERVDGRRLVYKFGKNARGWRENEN
# Procedure, shortened: as §1
# SPI1 = SPI1 (Homo sapiens, UniProt P17947 1-270); details: protein: recombinant; tags: N-terminal GST; dsDNA, one strand shown
# Procedure, shortened: as §1
# SPIB = SPIB (Homo sapiens, UniProt Q01892 1-262); details: protein: recombinant; tags: N-terminal GST; dsDNA, one strand shown
# SPIB, sequence (Q01892 whole entry): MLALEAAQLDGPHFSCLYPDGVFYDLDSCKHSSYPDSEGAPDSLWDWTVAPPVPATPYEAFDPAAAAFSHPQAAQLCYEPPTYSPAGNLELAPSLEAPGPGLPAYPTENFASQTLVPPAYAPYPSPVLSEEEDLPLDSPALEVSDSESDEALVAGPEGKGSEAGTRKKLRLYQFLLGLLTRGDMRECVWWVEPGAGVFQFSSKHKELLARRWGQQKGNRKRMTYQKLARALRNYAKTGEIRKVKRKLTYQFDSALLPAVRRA
# Procedure, shortened: as §1
# ELK3 = target: T6, ELK3 (Homo sapiens, UniProt P41970 1-407); details: protein: recombinant; tags: N-terminal GST; dsDNA, one strand shown
# T6 sequence: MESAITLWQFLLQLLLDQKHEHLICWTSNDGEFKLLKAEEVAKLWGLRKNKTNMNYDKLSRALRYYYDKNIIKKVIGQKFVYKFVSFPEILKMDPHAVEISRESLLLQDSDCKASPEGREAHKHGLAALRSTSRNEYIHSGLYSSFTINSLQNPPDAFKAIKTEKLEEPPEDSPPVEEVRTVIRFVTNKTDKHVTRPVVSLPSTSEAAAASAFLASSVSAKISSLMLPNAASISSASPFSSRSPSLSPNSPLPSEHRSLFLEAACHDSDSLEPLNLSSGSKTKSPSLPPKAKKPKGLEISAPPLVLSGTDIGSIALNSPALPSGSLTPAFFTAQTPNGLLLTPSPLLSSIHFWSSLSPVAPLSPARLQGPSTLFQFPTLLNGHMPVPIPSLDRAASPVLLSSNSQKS
# Procedure, shortened: as §1
# FEV = target: T7, FEV (Homo sapiens, UniProt Q99581 1-238); details: protein: recombinant; tags: N-terminal GST; dsDNA, one strand shown
# T7 sequence: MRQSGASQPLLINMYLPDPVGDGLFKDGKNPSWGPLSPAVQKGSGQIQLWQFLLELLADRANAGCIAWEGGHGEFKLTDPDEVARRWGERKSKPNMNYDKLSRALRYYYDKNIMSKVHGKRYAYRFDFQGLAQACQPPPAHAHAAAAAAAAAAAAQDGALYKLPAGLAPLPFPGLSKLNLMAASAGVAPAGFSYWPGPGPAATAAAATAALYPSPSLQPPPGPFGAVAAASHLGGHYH
# Procedure, shortened: as §1
# ETV5 = ETV5 (Homo sapiens, UniProt P41161 1-510); details: protein: recombinant; tags: N-terminal GST; dsDNA, one strand shown
# ETV5, sequence (P41161 whole entry): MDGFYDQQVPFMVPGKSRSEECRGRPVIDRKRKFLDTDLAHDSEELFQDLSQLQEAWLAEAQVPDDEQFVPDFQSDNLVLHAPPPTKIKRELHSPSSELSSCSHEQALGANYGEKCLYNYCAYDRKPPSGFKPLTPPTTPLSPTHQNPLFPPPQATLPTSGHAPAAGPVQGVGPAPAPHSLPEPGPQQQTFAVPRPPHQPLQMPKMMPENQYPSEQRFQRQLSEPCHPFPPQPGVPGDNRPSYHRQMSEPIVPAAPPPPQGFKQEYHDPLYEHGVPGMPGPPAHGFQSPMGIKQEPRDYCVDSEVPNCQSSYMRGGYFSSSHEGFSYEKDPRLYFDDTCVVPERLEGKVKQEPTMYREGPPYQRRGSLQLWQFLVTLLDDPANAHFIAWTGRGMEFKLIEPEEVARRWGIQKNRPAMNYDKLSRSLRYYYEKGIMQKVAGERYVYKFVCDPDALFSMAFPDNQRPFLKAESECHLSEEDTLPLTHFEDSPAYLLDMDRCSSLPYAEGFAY
# Procedure, shortened: as §1
# HSF1 = HSF1 (Homo sapiens, UniProt Q00613 1-529); details: protein: recombinant; tags: N-terminal GST; chain copies: 3; dsDNA, one strand shown
# HSF1, sequence (Q00613 whole entry): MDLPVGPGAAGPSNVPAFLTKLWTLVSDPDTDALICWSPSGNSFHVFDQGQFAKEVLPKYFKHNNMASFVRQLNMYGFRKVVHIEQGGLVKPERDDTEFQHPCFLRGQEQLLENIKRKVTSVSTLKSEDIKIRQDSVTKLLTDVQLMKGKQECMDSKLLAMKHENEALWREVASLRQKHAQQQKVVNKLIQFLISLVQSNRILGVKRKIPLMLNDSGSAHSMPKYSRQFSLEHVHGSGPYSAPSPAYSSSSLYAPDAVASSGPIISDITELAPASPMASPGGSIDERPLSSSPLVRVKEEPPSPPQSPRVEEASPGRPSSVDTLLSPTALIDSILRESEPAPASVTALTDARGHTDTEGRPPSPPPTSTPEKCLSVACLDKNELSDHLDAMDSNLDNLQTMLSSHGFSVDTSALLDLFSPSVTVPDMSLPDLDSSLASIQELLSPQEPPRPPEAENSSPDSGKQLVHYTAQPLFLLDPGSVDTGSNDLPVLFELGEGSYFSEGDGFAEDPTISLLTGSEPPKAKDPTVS
# Procedure, shortened: as §1
# SPIC = target: T8, SPIC (Homo sapiens, UniProt Q8N5J4 1-248); details: protein: recombinant; tags: N-terminal GST; dsDNA, one strand shown
# T8 sequence: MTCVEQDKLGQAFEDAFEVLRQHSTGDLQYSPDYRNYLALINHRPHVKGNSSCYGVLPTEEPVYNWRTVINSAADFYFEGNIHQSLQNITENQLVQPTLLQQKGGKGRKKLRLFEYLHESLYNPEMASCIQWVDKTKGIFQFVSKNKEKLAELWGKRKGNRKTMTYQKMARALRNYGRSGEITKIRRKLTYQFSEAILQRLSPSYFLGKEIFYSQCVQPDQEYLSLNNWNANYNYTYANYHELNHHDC
# Procedure, shortened: as §1
# ELF4 = ELF4 (Homo sapiens, UniProt Q99607 1-663); details: protein: recombinant; tags: N-terminal GST; dsDNA, one strand shown
# ELF4, sequence (Q99607 whole entry): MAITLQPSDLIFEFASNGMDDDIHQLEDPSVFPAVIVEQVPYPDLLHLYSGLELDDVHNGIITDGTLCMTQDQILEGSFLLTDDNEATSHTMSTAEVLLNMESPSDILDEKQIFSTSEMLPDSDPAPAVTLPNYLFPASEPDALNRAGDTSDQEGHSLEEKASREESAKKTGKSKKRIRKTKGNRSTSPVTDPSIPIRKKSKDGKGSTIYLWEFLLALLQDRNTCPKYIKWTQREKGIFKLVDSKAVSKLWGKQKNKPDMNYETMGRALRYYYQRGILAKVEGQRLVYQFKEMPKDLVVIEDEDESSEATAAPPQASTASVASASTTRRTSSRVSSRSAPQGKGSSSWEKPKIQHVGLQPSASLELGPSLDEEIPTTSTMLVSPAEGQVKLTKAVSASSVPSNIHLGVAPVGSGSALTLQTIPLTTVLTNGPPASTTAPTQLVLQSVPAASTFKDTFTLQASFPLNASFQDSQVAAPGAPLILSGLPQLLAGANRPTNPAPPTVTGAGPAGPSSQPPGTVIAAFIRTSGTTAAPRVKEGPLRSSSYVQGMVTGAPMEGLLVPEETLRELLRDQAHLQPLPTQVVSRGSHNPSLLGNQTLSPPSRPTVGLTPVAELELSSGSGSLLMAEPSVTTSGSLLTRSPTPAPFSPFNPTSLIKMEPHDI
# Procedure, shortened: as §1
# ELK4 = target: T9, ELK4 (Homo sapiens, UniProt P28324-2 1-405); details: protein: recombinant; tags: N-terminal GST; dsDNA, one strand shown
# T9 sequence: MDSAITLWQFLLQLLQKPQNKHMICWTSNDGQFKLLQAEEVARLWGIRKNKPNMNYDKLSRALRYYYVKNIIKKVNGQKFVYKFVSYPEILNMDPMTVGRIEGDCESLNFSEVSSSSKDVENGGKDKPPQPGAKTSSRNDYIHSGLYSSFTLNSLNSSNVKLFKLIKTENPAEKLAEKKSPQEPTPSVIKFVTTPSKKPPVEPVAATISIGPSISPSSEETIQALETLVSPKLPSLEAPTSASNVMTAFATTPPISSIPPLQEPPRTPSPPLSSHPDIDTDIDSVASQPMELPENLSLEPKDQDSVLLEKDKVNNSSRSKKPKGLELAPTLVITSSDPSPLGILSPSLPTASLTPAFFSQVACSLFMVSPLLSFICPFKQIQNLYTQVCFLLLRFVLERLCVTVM
# Procedure, shortened: as §1
# ETV2 = target: T10, ETV2 (Homo sapiens, UniProt O00321 1-342); details: protein: recombinant; tags: N-terminal GST; dsDNA, one strand shown
# T10 sequence: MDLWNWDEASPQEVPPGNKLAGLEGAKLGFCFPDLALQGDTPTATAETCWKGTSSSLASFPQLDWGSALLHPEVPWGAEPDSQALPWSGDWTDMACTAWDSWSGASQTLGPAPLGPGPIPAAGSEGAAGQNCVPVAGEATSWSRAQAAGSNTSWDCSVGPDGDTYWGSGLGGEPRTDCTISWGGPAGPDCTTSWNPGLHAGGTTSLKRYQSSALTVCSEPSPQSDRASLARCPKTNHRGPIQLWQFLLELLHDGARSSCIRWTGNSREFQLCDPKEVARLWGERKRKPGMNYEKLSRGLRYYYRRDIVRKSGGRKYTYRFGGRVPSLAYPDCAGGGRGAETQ
# Procedure, shortened: as §1
# ELF3 = target: T11, ELF3 (Homo sapiens, UniProt P78545 1-371); details: protein: recombinant; tags: N-terminal GST; dsDNA, one strand shown
# T11 sequence: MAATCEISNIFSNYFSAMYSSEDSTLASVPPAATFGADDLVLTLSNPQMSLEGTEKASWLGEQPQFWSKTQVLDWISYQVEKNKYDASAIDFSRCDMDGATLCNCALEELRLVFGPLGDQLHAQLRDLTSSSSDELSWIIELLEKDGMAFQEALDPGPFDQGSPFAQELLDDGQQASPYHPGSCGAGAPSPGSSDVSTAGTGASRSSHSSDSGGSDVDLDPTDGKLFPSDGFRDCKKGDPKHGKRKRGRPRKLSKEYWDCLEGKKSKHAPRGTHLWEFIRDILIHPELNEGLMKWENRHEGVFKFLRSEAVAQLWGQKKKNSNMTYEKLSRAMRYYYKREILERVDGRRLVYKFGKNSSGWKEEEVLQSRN
# Procedure, shortened: as §1
# CRX = CRX (Homo sapiens, UniProt O43186 1-299); details: protein: recombinant; tags: N-terminal GST; dsDNA, one strand shown
# CRX, sequence (O43186 whole entry): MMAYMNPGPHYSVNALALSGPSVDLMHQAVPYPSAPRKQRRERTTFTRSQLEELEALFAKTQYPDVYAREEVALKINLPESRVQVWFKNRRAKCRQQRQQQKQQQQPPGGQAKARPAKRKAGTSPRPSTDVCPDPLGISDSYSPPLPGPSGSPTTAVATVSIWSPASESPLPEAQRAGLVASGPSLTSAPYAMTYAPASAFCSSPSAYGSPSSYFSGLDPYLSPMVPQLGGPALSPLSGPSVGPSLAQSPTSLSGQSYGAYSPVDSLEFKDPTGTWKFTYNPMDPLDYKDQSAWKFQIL
# Procedure, shortened: as §1
# ETV1 = ETV1 (Homo sapiens, UniProt P50549 1-477); details: protein: recombinant; tags: N-terminal GST; dsDNA, one strand shown
# ETV1, sequence (P50549 whole entry): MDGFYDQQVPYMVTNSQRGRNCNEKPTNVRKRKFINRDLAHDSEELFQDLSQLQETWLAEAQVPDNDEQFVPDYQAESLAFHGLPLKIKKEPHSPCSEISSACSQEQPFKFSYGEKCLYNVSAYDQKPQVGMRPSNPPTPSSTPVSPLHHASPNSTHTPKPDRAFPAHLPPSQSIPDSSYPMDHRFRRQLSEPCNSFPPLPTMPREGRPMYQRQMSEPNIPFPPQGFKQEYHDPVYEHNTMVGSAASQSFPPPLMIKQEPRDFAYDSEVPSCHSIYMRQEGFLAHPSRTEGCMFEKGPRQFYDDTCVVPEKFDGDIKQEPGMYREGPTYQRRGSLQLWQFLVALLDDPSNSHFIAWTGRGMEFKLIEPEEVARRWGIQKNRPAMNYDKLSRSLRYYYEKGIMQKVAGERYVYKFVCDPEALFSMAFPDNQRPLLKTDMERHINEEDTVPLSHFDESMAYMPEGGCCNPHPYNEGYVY
# Procedure, shortened: as §1
sequence,measurement,setting,value
ACATCT,binding signal,FLI1,"1.39 fold enrichment (6-mer frequency, TF over GST control)"
same,binding signal,ELK1,"1.35 fold enrichment (6-mer frequency, TF over GST control)"
same,binding signal,GABPA,"1.35 fold enrichment (6-mer frequency, TF over GST control)"
same,binding signal,ERG,"1.34 fold enrichment (6-mer frequency, TF over GST control)"
same,binding signal,ELF1,"1.38 fold enrichment (6-mer frequency, TF over GST control)"
same,binding signal,EHF,"1.3 fold enrichment (6-mer frequency, TF over GST control)"
same,binding signal,SPI1,"1.4 fold enrichment (6-mer frequency, TF over GST control)"
same,binding signal,SPIB,"1.27 fold enrichment (6-mer frequency, TF over GST control)"
same,binding signal,ELK3,"1.44 fold enrichment (6-mer frequency, TF over GST control)"
same,binding signal,FEV,"1.29 fold enrichment (6-mer frequency, TF over GST control)"
same,binding signal,ETV5,"1.31 fold enrichment (6-mer frequency, TF over GST control)"
same,binding signal,HSF1,"1.36 fold enrichment (6-mer frequency, TF over GST control)"
same,binding signal,SPIC,"1.43 fold enrichment (6-mer frequency, TF over GST control)"
same,binding signal,ELF4,"1.29 fold enrichment (6-mer frequency, TF over GST control)"
same,binding signal,ELK4,"1.4 fold enrichment (6-mer frequency, TF over GST control)"
same,binding signal,ETV2,"1.29 fold enrichment (6-mer frequency, TF over GST control)"
same,binding signal,ELF3,"1.4 fold enrichment (6-mer frequency, TF over GST control)"
same,binding signal,CRX,"1.19 fold enrichment (6-mer frequency, TF over GST control)"
same,binding signal,ETV1,"1.32 fold enrichment (6-mer frequency, TF over GST control)"
